PubChem BioAssay (Tox21)
Several values for one entry are separate records, joined by “and”; a condition that tells them apart may be missing. Equal entries are not always repeated. Inconclusive results are not listed. Some structures have more than one record in an assay (separate samples or runs), and their calls can disagree. Activity calls are given as the source filed them. Unless noted, the call rests on the fitted dose curve; in most records, active means well fitted curve in the direction sought with a large enough effect in the repeat runs; inconclusive means weak or mixed curves; inactive means no such curve, though single readings can be large; an effect the other way counts as inactive or inconclusive.

Tests used:
[1] = biological target: Acetylcholinesterase (Homo sapiens) (UniProt P22303); experiment: Acetylcholinesterase (AChE) small molecule antagonists: enzyme-based qHTS assay with human liver microsomes (AID 1347399; calls by dose curve; further: nearly all actives have a fitted effect of over 60% in size); conditions: Potency: qHTS inhibition; outcome: qHTS inhibition
How it was run: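 Recombinant human AChE (50 mU/mL in the enzyme mix) and human liver microsomes (0.25 mg/mL final) were preincubated with compound and NADPH (0.25 mg/mL final) for 30 min at 37 C. Acetylthiocholine/DTNB was then added; thiocholine was read colorimetrically after 10 min at room temperature.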

[2] = biological target: Cytochrome P450 2C19 (Homo sapiens) (UniProt P33261); experiment: Cytochrome P450 Family 2 Subfamily C Member 19 (CYP2C19) small molecule antagonists: luciferase reporter qHTS assay (AID 1671197); further: nearly all actives have a fitted effect of over 65% in size; further: potency means the concentration at half of the fitted maximal effect
How it was run: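 P450-Glo CYP2C19 system: enzyme-substrate mix with compound 10 min at room temperature, then NADPH regeneration solution, 1 h at 37C. Proluciferin-to-luciferin conversion detected by luminescence after 20 min with detection reagent; ketoconazole as positive control.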

[3] = biological target: Cytochrome P450 2C9 (Homo sapiens) (UniProt P11712); experiment: Cytochrome P450 Family 2 Subfamily C Member 9 (CYP2C9) small molecule antagonists: luciferase reporter qHTS assay (AID 1671198); further: nearly all actives have a fitted effect of over 50% in size; further: potency means the concentration at half of the fitted maximal effect
How it was run: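 Enzyme-substrate mix preincubated with compound 10 min at room temperature; reaction started with NADPH regeneration solution, 1 h 37C. Luminescent luciferin product read after 20 min detection reagent.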

[4] = biological target: Cytochrome P450 1A2 (Homo sapiens) (UniProt P05177); experiment: Cytochrome P450 Family 1 Subfamily A Member 2 (CYP1A2) small molecule antagonists: luciferase reporter qHTS assay (AID 1671199); further: nearly all actives have a fitted effect of over 50% in size; further: potency means the concentration at half of the fitted maximal effect
How it was run: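 Steps: enzyme-substrate mix dispensed; test compounds and furafylline control pinned in; 10 min room temperature; NADPH regeneration solution added, 1 h; reaction stopped with luciferin detection reagent; luminescence read after 20 min.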

[5] = biological target: Voltage-gated inwardly rectifying potassium channel KCNH2 (Homo sapiens) (UniProt Q12809); experiment: Human Ether-a-go-go-Related Gene (hERG) channel small molecule antagonists: fluorescence cell-based qHTS assay (AID 1671200); further: nearly all actives have a fitted effect of over 50% in size; further: potency means the concentration at half of the fitted maximal effect
How it was run: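 Measured: Tl+ flux via fluorescence (480/540 nm) in hERG-expressing U2OS cells after 1 h dye loading at room temperature.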

[6] = biological target: Cytochrome P450 3A4 (Homo sapiens) (UniProt P08684); experiment: Cytochrome P450 Family 3 Subfamily A Member 4 (CYP3A4) small molecule antagonists: luciferase reporter qHTS assay (AID 1671201); further: nearly all actives have a fitted effect of over 50% in size; further: potency means the concentration at half of the fitted maximal effect
How it was run: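 Setup: enzyme-substrate mix, compound pin transfer, 10 min RT. Reaction: NADPH regeneration solution, 1 h RT. Readout: detection reagent stops turnover, luminescence measured after 20 min, expressed in relative luminescence units.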

Measured: Potency

Chain of Cytochrome P450 2C9 (Homo sapiens) (P11712 whole entry, looked up): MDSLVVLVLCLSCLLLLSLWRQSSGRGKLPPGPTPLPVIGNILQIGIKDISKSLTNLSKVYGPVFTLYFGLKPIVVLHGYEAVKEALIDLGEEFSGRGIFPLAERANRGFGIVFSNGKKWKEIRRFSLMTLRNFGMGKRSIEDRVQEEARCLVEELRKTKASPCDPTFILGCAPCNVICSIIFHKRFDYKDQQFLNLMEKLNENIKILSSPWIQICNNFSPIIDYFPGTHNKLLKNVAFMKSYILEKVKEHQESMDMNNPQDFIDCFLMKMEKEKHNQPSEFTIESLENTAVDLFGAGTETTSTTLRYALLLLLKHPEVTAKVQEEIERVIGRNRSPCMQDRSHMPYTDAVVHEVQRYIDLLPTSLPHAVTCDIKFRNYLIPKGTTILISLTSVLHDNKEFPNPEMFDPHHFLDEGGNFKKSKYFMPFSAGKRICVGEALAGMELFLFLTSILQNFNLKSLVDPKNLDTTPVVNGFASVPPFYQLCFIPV
Chain of Acetylcholinesterase (Homo sapiens) (P22303 whole entry, looked up): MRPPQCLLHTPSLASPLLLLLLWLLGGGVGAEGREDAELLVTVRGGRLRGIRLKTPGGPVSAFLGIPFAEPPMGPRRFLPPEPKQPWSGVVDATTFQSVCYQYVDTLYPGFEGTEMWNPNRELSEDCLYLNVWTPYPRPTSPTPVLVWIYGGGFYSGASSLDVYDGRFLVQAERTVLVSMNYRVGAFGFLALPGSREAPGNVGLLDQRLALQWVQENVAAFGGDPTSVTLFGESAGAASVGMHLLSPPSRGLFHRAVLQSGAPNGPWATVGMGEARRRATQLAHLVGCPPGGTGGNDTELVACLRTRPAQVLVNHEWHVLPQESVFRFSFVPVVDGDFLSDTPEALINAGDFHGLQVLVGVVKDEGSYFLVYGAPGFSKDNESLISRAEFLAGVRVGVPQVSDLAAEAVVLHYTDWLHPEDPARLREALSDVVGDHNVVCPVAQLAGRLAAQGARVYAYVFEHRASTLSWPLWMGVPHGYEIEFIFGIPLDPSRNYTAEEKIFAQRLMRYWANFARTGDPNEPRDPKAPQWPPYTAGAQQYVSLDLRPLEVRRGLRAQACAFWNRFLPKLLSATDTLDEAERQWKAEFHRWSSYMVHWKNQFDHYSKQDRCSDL
Chain of Cytochrome P450 3A4 (Homo sapiens) (P08684 whole entry, looked up): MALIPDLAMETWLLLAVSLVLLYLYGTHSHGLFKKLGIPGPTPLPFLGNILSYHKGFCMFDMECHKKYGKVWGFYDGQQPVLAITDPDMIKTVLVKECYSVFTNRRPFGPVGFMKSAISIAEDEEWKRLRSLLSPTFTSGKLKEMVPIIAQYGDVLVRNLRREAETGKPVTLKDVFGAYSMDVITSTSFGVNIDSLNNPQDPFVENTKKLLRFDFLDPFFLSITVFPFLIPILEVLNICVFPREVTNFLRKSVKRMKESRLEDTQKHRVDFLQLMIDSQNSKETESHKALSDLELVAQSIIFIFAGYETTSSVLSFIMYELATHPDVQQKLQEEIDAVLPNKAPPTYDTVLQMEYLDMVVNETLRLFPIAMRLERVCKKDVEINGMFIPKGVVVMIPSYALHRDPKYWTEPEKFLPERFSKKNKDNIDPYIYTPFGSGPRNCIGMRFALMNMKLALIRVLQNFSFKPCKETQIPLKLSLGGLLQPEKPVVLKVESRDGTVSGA
Chain of Cytochrome P450 1A2 (Homo sapiens) (P05177 whole entry, looked up): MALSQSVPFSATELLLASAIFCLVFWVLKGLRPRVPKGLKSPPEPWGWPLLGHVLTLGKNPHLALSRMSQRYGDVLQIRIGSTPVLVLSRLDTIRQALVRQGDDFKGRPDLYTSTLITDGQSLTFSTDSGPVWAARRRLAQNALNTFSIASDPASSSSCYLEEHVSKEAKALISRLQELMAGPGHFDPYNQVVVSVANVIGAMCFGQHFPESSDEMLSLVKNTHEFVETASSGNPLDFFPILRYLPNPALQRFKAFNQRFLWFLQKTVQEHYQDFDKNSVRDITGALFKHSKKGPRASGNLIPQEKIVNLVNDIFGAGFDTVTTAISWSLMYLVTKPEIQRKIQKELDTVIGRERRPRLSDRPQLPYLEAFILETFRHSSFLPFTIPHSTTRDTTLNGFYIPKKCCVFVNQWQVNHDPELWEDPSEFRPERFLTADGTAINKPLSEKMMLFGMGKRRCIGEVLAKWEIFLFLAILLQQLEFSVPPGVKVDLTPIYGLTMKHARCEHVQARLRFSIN
Chain of Cytochrome P450 2C19 (Homo sapiens) (P33261 whole entry, looked up): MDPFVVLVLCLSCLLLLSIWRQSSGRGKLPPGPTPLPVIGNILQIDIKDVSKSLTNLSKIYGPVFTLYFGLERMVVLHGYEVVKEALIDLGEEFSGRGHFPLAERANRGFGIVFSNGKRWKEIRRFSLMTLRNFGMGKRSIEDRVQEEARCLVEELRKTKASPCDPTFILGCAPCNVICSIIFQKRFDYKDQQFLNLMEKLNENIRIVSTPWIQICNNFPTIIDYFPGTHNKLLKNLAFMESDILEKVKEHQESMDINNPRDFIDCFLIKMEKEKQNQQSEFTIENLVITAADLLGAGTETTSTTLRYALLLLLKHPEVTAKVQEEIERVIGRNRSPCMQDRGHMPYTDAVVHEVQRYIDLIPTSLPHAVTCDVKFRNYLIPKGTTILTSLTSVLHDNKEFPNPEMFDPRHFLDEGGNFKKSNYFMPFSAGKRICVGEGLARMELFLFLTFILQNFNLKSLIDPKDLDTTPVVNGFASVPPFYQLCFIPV
Chain of Voltage-gated inwardly rectifying potassium channel KCNH2 (Homo sapiens) (Q12809 whole entry, looked up): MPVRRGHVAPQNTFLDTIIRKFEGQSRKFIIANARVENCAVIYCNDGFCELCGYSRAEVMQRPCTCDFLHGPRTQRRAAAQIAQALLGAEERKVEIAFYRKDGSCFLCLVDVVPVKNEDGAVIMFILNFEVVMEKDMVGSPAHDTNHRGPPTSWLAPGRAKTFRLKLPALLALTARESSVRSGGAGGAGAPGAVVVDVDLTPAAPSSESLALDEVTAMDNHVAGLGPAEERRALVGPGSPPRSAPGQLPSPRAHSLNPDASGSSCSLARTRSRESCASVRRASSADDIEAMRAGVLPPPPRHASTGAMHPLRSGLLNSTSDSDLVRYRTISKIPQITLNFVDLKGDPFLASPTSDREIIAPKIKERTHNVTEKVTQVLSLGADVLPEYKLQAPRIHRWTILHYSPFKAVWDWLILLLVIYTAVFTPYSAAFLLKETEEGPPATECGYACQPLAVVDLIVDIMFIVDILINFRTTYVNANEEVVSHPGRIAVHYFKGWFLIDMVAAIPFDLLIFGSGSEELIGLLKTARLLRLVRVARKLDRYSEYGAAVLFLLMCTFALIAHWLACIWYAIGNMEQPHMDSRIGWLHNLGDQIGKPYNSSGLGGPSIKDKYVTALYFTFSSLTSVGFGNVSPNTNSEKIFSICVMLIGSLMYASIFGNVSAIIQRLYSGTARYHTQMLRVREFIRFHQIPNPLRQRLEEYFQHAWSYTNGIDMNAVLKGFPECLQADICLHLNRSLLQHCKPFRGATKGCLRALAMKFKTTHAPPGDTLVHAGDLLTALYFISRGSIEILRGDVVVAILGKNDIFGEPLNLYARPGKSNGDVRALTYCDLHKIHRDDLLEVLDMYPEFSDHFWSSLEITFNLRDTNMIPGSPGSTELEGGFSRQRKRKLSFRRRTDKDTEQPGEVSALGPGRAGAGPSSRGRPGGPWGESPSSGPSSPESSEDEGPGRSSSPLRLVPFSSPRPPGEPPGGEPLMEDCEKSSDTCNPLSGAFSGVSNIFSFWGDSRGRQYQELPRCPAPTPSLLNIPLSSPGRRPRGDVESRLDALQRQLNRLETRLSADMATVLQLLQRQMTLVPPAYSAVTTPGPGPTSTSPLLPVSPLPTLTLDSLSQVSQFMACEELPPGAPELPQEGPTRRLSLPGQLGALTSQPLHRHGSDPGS

CC(Cl)C(=O)O (stereo unspecified)
inactive: all assays above

CC(C)CCON=O
inactive: all assays above

CCCC1CCCCN1 (stereo unspecified)
not listed: [5]
inactive: all other assays above

N#CC1(N=NC2(C#N)CCCCC2)CCCCC1
active: [2] 5.03 µM | [3] 11.2 µM | [5] 38.9 µM
inactive: [1] | [4]

Cc1nc2ccccc2c(=O)n1-c1ccccc1Cl
active: [2] 2.77 µM | [3] 39.1 µM
inactive: all other assays above

O=[N+]([O-])O[C@H]1CO[C@H]2[C@@H]1OC[C@H]2O[N+](=O)[O-]
inactive: all assays above

CCCN(CCOc1c(Cl)cc(Cl)cc1Cl)C(=O)n1ccnc1
active: [2] 22.9 nM and 50.2 nM | [3] 457 nM and 796 nM | [4] 129 nM and 224 nM | [5] 12.6 µM and 19.5 µM | [6] 32.4 nM and 100 nM
inactive: [1]

O=C(O)COc1cc(Cl)c(Cl)cc1Cl
active: [3] 63.4 µM and 39.9 µM
inactive: all other assays above

FC(F)OC(F)(F)C(F)Cl (stereo unspecified)
active: [4] 35.6 µM
not listed: [6]
inactive: all other assays above

OC[P+](CO)(CO)CO
not listed: [5]
inactive: all other assays above

CCCCC(CC)CO[N+](=O)[O-] (stereo unspecified)
inactive: all assays above

O=C(N[C@H]1CN2CCC1CC2)c1ccc2c(c1)OCCO2
inactive: all assays above

C#CC(O)(C=CCl)CC (stereo unspecified)
inactive: all assays above

O=P(OCC(Br)CBr)(OCC(Br)CBr)OCC(Br)CBr (stereo unspecified)
inactive: [1]
active: [2] 3.6 µM and 4.25 µM | [3] 16.1 µM and 16.9 µM | [4] 7.19 µM and 9.52 µM | [5] 12.5 µM and 18.5 µM | [6] 2.55 µM and 7.56 µM

CCOP(=S)(OCC)SCSc1cc(Cl)ccc1Cl
inactive: all assays above

Nc1ccccc1C(=O)OCCc1ccccc1
active: [2] 5.66 µM and 8.94 µM | [3] 31.8 µM and 35.6 µM | [4] 7.13 µM and 7.1 µM
inactive: [1] | [5]

O=C(O)C(Cl)(Cl)Br
inactive: all assays above

NC(=O)CF
inactive: all assays above

CCCCCCCCCCCC[N+](C)(C)CCOc1ccccc1
inactive: [1] | [6]
active: [2] 56.4 µM | [3] 63.3 µM
79.7 µM (active) and inactive: [4]

CCCCCBr
inactive: all assays above

CCCCCCCCn1sccc1=O
active: [2] 10.1 µM and 23.5 µM | [3] 10.1 µM and 9.37 µM | [4] 28.3 µM and 23.5 µM | [5] 21.9 µM | [6] 28.3 µM and 37.3 µM
inactive: [1]

O=CC=O
inactive: all assays above

CCCBr
not listed: [6]
inactive: all other assays above

N#CC(C#N)=C(C#N)C#N
active: [2] 58.9 µM | [3] 33.1 µM | [4] 41.7 µM
inactive: [1] | [5]

O=C1CC[C@@]2(O)[C@H]3Cc4ccc(O)c5c4[C@@]2(CCN3CC2CC2)[C@H]1O5
not listed: [6]
inactive: all other assays above

O=C1NC(=O)C(=O)C(=O)N1
inactive: all assays above

CCOC(C(=O)OCCN(C)C)(c1ccccc1)c1ccccc1
active: [2] 8.71 µM | [3] 11 µM
inactive: [1] | [4] | [5]

CC(Oc1cc(Cl)c(Cl)cc1Cl)C(=O)O (stereo unspecified)
active: [3] 31.8 µM
inactive: [1] | [2] | [5]
